This is part of a sample that, as a whole, favours compounds with a hit. Of some 79,000 tested, about 15% had one in any assay. The source made the active and inactive calls. No stated cut-off is given here; in the data, active means growth inhibition above about 70%; inactive means the rest.
Tests used:
[1] = NCI Yeast Anticancer Drug Screen. Data for the rad52 strain (AID 147);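 further: 0% = growth of vehicle-treated control cultures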; conditions: S. cerevisiae rad52 mutant growth inhibition, stronger effect = higher value
Method in brief: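 Compounds are applied to a genetically defined yeast strain lacking normal DNA damage repair, and inhibition of growth is expressed relative to cultures given vehicle only.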

[2] = NCI Yeast Anticancer Drug Screen. Data for the wt1 strain (AID 149);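 further: 0% = growth of vehicle-treated wt1 cultures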; conditions: S. cerevisiae wt1 strain (SPY 50644) growth inhibition, stronger effect = higher value
Method in brief: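 Each compound is tested on wt1 yeast and the loss of growth versus vehicle gives the inhibition value.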

[3] = NCI Yeast Anticancer Drug Screen. Data for the rad50EPP+ strain (AID 151);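 further: 0% = growth of vehicle-treated control cultures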; conditions: S. cerevisiae rad50 mutant strain, stronger effect = higher value
Method in brief: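 Compounds were applied to the rad50EPP+ yeast strain, which bears a defined DNA repair alteration, and growth inhibition was determined relative to vehicle-treated cultures.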

[4] = NCI Yeast Anticancer Drug Screen. Data for the mgt1 strain (AID 153); conditions: S. cerevisiae mgt1 mutant growth inhibition, stronger effect = higher value
Method in brief: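 Strain: mgt1 yeast, one of a set carrying defined DNA damage repair or cell cycle control alterations. Compound-treated growth compared with vehicle.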

[5] = NCI Yeast Anticancer Drug Screen. Data for the rad50 strain (AID 155);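 further: 0% = growth of vehicle-only cultures of the same strain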; conditions: S. cerevisiae rad50 strain growth inhibition, stronger effect = higher value
Method in brief: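 Vehicle-treated cultures provide the reference for the growth inhibition reported for compound-exposed, repair-deficient yeast.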

[6] = NCI Yeast Anticancer Drug Screen. Data for the mec2-1 strain (AID 157); conditions: S. cerevisiae mec2-1 strain, stronger effect = higher value
Method in brief: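 Strain: mec2-1 (DNA repair/cell cycle alteration). Compound exposure, then growth measured; inhibition expressed relative to vehicle.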

[7] = NCI Yeast Anticancer Drug Screen. Data for the rad14 strain (AID 159);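 further: 0% = growth of vehicle-treated control cultures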; conditions: S. cerevisiae rad14 strain growth inhibition, stronger effect = higher value
Method in brief: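 Inhibition of growth is reported for a repair-deficient yeast mutant following compound treatment, calculated relative to cultures that received vehicle.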

[8] = NCI Yeast Anticancer Drug Screen. Data for the sgs1 mgt1 strain (AID 161);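 further: 0% = growth of cultures given vehicle only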; conditions: S. cerevisiae sgs1 mgt1 strain, stronger effect = higher value
Method in brief: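 Read-out: growth inhibition vs vehicle controls. Cells: mutant yeast strain deficient in DNA damage repair.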

[9] = NCI Yeast Anticancer Drug Screen. Data for the CLN2oe strain (AID 163);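 further: 0% = growth of vehicle-only control cultures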; conditions: S. cerevisiae CLN2oe strain, stronger effect = higher value
Method in brief: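 Growth of a genetically modified yeast strain is measured after compound exposure and compared with cultures given vehicle alone.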

[10] = NCI Yeast Anticancer Drug Screen. Data for the bub3 strain (AID 167); conditions: S. cerevisiae bub3 mutant strain, stronger effect = higher value
Method in brief: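 Mutant yeast screening strain plus compound; vehicle-treated cultures serve as the 0% inhibition reference.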

[11] = NCI Yeast Anticancer Drug Screen. Data for the wt2 strain (AID 169); conditions: S. cerevisiae wt2 strain growth inhibition, stronger effect = higher value
Method in brief: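 This strain belongs to a panel of yeast strains with defined genetic alterations in DNA damage repair or cell cycle control. Compounds are applied, and growth inhibition is measured against vehicle-treated cultures.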

[12] = NCI Yeast Anticancer Drug Screen. Data for the mlh1 strain (AID 171);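 further: 0% = growth of vehicle-treated control cultures of the same strain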; conditions: S. cerevisiae mlh1 strain growth inhibition, stronger effect = higher value
Method in brief: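 Growth of the mutant yeast strain after compound exposure, expressed as inhibition relative to vehicle-only controls.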

[13] = NCI Yeast Anticancer Drug Screen. Data for the sgs1 strain (AID 173);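 further: 0% = growth of vehicle-only control cultures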; conditions: S. cerevisiae sgs1 mutant, stronger effect = higher value
Method in brief: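 Growth of a yeast strain bearing a defined genetic alteration is measured after compound treatment. Inhibition is expressed relative to vehicle-only controls.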

[14] = NCI Yeast Anticancer Drug Screen. Data for the mlh1 rad18 strain (AID 175); conditions: S. cerevisiae mlh1 rad18 strain growth inhibition, stronger effect = higher value
Method in brief: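 Read-out is yeast growth inhibition, calculated against vehicle-only controls. The compound was applied to a strain engineered with DNA damage repair alterations.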

[15] = NCI Yeast Anticancer Drug Screen. Data for the rad18 strain (AID 177); conditions: S. cerevisiae rad18 mutant growth inhibition, stronger effect = higher value
Method in brief: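 Growth of the mutant yeast strain after compound exposure, normalised to vehicle-only cultures.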

[16] = NCI Yeast Anticancer Drug Screen. Data for the cln2 rad14 strain (AID 165);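 further: 0% = growth equal to vehicle treated cultures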; conditions: S. cerevisiae cln2 rad14 strain, stronger effect = higher value
Method in brief: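 Compounds are applied to the cln2 rad14 yeast strain, and growth is then compared with that of vehicle-treated cultures to give inhibition.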

[17] = at 5.0 µM (retest, dose inferred, filed as 0.5)
[18] = at 50.0 µM (retest, dose inferred, filed as 5.0)

Measured: growth inhibition

CCCCS/C(=C(/C#N)C(N)=O)c1cc2c([nH]1)CCCC2
inactive: [1]; at 1.2 µM 24% | [1]; at 3.7 µM 26% | [1]; at 11.0 µM 33% | [1]; at 33.0 µM 40% | [2]; at 1.2 µM -9% | [2]; at 3.7 µM 0% | [2]; at 11.0 µM -8% | [2]; at 33.0 µM -12% | [2]; at 100.0 µM 56% | [3]; at 1.2 µM 11% | [3]; at 3.7 µM 13% | [3]; at 11.0 µM 11% | [3]; at 33.0 µM 22% | [3]; at 100.0 µM 31% | [4]; at 1.2 µM -7% | [4]; at 3.7 µM -21% | [4]; at 11.0 µM -21% | [4]; at 33.0 µM -14% | [4]; at 100.0 µM 49% | [5]; at 1.2 µM 25% | [5]; at 3.7 µM 23% | [5]; [17] 16% | [5]; at 11.0 µM 24% | [5]; at 33.0 µM 28% | [5]; [18] 30% | [5]; at 50.0 µM 41.2% | [5]; at 100.0 µM 48% | [6]; at 1.2 µM -8% | [6]; at 3.7 µM -22% | [6]; [17] -1% | [6]; at 11.0 µM -17% | [6]; at 33.0 µM -34% | [6]; [18] 13% | [6]; at 50.0 µM 62.4% | [6]; at 100.0 µM 52% | [7]; at 1.2 µM -11% | [7]; at 3.7 µM -9% | [7]; at 11.0 µM -13% | [7]; at 33.0 µM -16% | [7]; at 100.0 µM 62% | [8]; [17] 9% | [8]; [18] 31% | [8]; at 50.0 µM 60.5% | [9]; at 1.2 µM -21% | [9]; at 3.7 µM -19% | [9]; at 11.0 µM -18% | [9]; at 33.0 µM -32% | [9]; at 100.0 µM 56% | [10]; at 1.2 µM -37% | [10]; at 3.7 µM -36% | [10]; [17] 4% | [10]; at 11.0 µM -30% | [10]; at 33.0 µM -6% | [11]; at 1.2 µM -13% | [11]; at 3.7 µM -17% | [11]; at 11.0 µM -16% | [11]; at 33.0 µM 6% | [12]; at 1.2 µM -13% | [12]; at 3.7 µM -19% | [12]; at 11.0 µM -30% | [12]; at 33.0 µM -36% | [12]; at 100.0 µM 54% | [13]; at 1.2 µM 12% | [13]; at 3.7 µM 17% | [13]; at 11.0 µM 18% | [13]; at 33.0 µM 22% | [14]; [17] 13% | [14]; [18] 46% | [14]; at 50.0 µM -32.3% | [15]; at 1.2 µM 0% | [15]; at 3.7 µM -13% | [15]; at 11.0 µM -24% | [15]; at 33.0 µM -19% | [15]; at 100.0 µM 44%
active: [1]; at 100.0 µM 72% | [10]; [18] 71% | [10]; at 50.0 µM 83.5% | [10]; at 100.0 µM 81% | [11]; at 100.0 µM 98% | [13]; at 100.0 µM 72%

CNCC(C)CNC
inactive: [1]; at 1.2 µM -40% | [1]; at 3.7 µM -51% | [1]; at 11.0 µM -46% | [1]; at 33.0 µM -50% | [1]; at 100.0 µM -52% | [2]; at 1.2 µM -25% | [2]; at 3.7 µM -14% | [2]; at 11.0 µM -5% | [2]; at 33.0 µM -8% | [2]; at 100.0 µM -21% | [3]; at 1.2 µM -14% | [3]; at 3.7 µM -29% | [3]; at 11.0 µM -23% | [3]; at 33.0 µM -2% | [3]; at 100.0 µM -19% | [4]; at 1.2 µM 9% | [4]; at 3.7 µM 17% | [4]; at 11.0 µM 25% | [4]; at 33.0 µM 4% | [4]; at 100.0 µM 5% | [5]; at 1.2 µM 4% | [5]; at 3.7 µM -14% | [5]; [17] -6% | [5]; at 11.0 µM -28% | [5]; at 33.0 µM -27% | [5]; [18] 22% | [5]; at 100.0 µM -23% | [6]; at 1.2 µM -12% | [6]; at 3.7 µM -15% | [6]; [17] 10% | [6]; at 11.0 µM -19% | [6]; at 33.0 µM -27% | [6]; [18] 39% | [6]; at 50.0 µM 42.5% | [6]; at 100.0 µM -26% | [7]; at 1.2 µM -18% | [7]; at 3.7 µM -15% | [7]; at 11.0 µM -13% | [7]; at 33.0 µM -12% | [7]; at 100.0 µM -18% | [8]; [17] 2% | [8]; [18] 25% | [8]; at 50.0 µM 23.3% | [16]; [17] 20% | [16]; [18] 63% | [16]; at 50.0 µM 66.2% | [10]; at 1.2 µM -11% | [10]; at 3.7 µM 1% | [10]; [17] -9% | [10]; at 11.0 µM -8% | [10]; at 33.0 µM -33% | [10]; [18] 69% | [10]; at 50.0 µM -2.65% | [10]; at 100.0 µM -50% | [11]; at 1.2 µM -30% | [11]; at 3.7 µM -30% | [11]; at 11.0 µM -28% | [11]; at 33.0 µM -37% | [11]; at 100.0 µM -41% | [12]; at 1.2 µM 12% | [12]; at 3.7 µM 8% | [12]; at 11.0 µM 5% | [12]; at 33.0 µM 6% | [12]; at 100.0 µM -30% | [13]; at 1.2 µM -28% | [13]; at 3.7 µM -6% | [13]; at 11.0 µM -22% | [13]; at 33.0 µM -23% | [13]; at 100.0 µM -22% | [14]; [17] -6% | [15]; at 1.2 µM -16% | [15]; at 3.7 µM -25% | [15]; at 11.0 µM -21% | [15]; at 33.0 µM -21% | [15]; at 100.0 µM -31%
active: [5]; at 50.0 µM 73.8% | [14]; [18] 84% | [14]; at 50.0 µM 71.8%

Cc1cccc(C)c1NC(=O)C(C#N)C1=C(Cl)C(=O)c2ccccc2C1=O (stereo not drawn)
inactive: [1]; at 1.2 µM -43% | [1]; at 3.7 µM 46% | [2]; at 1.2 µM -24% | [2]; at 3.7 µM 24% | [3]; at 1.2 µM 14% | [3]; at 3.7 µM 67% | [4]; at 1.2 µM -4% | [5]; at 1.2 µM -11% | [5]; at 3.7 µM 23% | [6]; at 1.2 µM -7% | [6]; at 3.7 µM 62%
active: [1]; at 11.0 µM 93% | [1]; at 33.0 µM 95% | [1]; at 100.0 µM 94% | [2]; at 11.0 µM 94% | [2]; at 33.0 µM 98% | [2]; at 100.0 µM 97% | [3]; at 11.0 µM 98% | [3]; at 33.0 µM 98% | [3]; at 100.0 µM 96% | [4]; at 3.7 µM 78% | [4]; at 11.0 µM 98% | [4]; at 33.0 µM 98% | [4]; at 100.0 µM 98% | [5]; [17] 95% | [5]; at 11.0 µM 97% | [5]; at 33.0 µM 97% | [5]; [18] 96% | [5]; at 50.0 µM 91.2% | [5]; at 100.0 µM 96%
